# Assay results reported in ChEMBL document CHEMBL3433997, “St. Jude Leishmania screening dataset” (2016).
# Key:
# Assay type in all cases: functional
# [1] = molecular target: Solute carrier family 2, facilitated glucose transporter member 1 (Homo sapiens) (UniProt P11166); test: ST_JUDE_LEISH: Cytotoxicity at 2uM final concentration against transgenic Leishmania Mexicana promastigotes LmGLUT1 that are glucose transport deficient and complemented with the human glucose transporter GLUT1. Activity is measured by DNA content using SYBR green in vitro
# [2] = molecular target: Hexose transporter 1 (Plasmodium falciparum) (UniProt O97467); test: ST_JUDE_LEISH: Cytotoxicity at 2uM final concentration against transgenic Leishmania Mexicana promastigotes LmPfHT that are glucose transport deficient and complemented with the Plasmodium falciparum hexose transporter. Activity is measured by DNA content using SYBR green in vitro
# [3] = molecular target: Glucose transporter (Leishmania mexicana) (UniProt O61059); test: ST_JUDE_LEISH: Cytotoxicity at 2uM final concentration against transgenic Leishmania Mexicana promastigotes LmGT2 that are glucose transport deficient and complemented with the L. Mexicana glucose transporter 2. Activity is measured by DNA content using SYBR green in vitro
# Sequence of Solute carrier family 2, facilitated glucose transporter member 1 (Homo sapiens) (P11166 whole entry): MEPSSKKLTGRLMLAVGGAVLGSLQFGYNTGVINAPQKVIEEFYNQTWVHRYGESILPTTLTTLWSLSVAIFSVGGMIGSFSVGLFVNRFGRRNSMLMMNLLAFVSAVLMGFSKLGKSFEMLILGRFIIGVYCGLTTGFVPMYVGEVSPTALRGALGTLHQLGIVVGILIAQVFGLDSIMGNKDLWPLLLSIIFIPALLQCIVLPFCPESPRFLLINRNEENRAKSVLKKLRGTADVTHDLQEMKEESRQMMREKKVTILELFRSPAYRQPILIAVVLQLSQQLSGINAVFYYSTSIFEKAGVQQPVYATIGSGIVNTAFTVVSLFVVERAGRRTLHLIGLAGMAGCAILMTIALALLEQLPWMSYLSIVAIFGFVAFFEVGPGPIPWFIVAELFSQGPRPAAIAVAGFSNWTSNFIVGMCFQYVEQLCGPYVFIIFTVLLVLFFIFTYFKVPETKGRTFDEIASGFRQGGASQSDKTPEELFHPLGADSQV
compound,measurement,setting,value
COc1ccccc1CCCON1C(=N)N=C(N)NC1(C)C,inhibition,[1],5.24%
same,inhibition,[2],5.03%
same,inhibition,[3],4.51%
COc1ccc2[nH]c(C)cc(=NN=Cc3ccccc3F)c2c1,inhibition,[1],-0.29%
same,inhibition,[2],2.87%
same,inhibition,[3],-2.38%
CCc1cc(Br)c2c(c1)C(NCCCNc1cc(=O)c3ccccc3[nH]1)CCN2 (stereo unspecified),inhibition,[1],3.82%
same,inhibition,[2],2.76%
same,inhibition,[3],5.63%
O=C(Nc1ccc(OC2CCN(Cc3ccccc3)CC2)c(Cl)c1)c1ccco1,inhibition,[1],8.6%
same,inhibition,[2],10.1%
same,inhibition,[3],8.63%
CS(=O)(=O)Nc1ccc(-c2cnc3[nH]cc(-c4ccc(C(=O)O)cc4)c3c2)cc1,inhibition,[1],8.98%
same,inhibition,[2],9.93%
same,inhibition,[3],8.74%
CN(c1ccc(NC(=O)Nc2cc(C(C)(C)C)on2)cc1)c1ccnc(NCCN2CCOCC2)n1,inhibition,[1],32.3%
same,inhibition,[2],57.4%
same,inhibition,[3],5.4%
Cc1cccc2nc(-c3cccc(-c4cccc(CNCCN5CCNCC5)c4)c3)[nH]c12,inhibition,[1],0.34%
same,inhibition,[2],-3.8%
same,inhibition,[3],0.48%
COc1ccc(C(=O)Nc2ccc(Cl)cc2C(=O)Nc2ccncc2)cc1,inhibition,[1],4.33%
same,inhibition,[2],3.94%
same,inhibition,[3],-0.77%
COc1ccccc1CCN1CCC(CN(C)Cc2ccc(O)c(Cl)c2)CC1,inhibition,[1],2.46%
same,inhibition,[2],5.47%
same,inhibition,[3],4.27%
Cc1cc(F)ccc1[C@H]1C[C@H](N2CCOCC2)CCN1C(=O)N(C)[C@@H](C)c1cc(C(F)(F)F)cc(C(F)(F)F)c1,inhibition,[1],0.71%
same,inhibition,[2],0.17%
same,inhibition,[3],-0.74%
FC(F)(F)c1cccc(Nc2nc3nonc3nc2NC2C3CC4CC(C3)CC2C4)c1 (stereo unspecified),inhibition,[1],3.05%
same,inhibition,[2],1.79%
same,inhibition,[3],0.47%
CS(=O)(=O)N(c1ccc(F)cc1)c1cc(C(=O)N[C@@H](Cc2ccccc2)[C@H](O)CNCc2cccc(C(F)(F)F)c2)cc(N2CCCC2=O)c1,inhibition,[1],1.67%
same,inhibition,[2],-0.54%
same,inhibition,[3],-1.53%
